Source: PubChem BioAssay (National Center for Advancing Translational Sciences (NCATS))
BAZ2B block: BAZ2B (human) inhibition. Q9UIF8. Potency, µM (top dose mostly 114 µM), for inactives: at the highest dose activity change, negative = inhibition, actives largely listed as inhibitors. hit rate 4.4% among 360,000. AlphaScreen BAZ2B-H3K14Ac peptide displacement; note: % is set by controls: 0 for no effect and ±100 for the full control effect; nearly all actives have a fitted effect of over 60% in size
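Inhibition is scored as reduced AlphaScreen emission. The BAZ2B/b-H3(5-23)K14Ac complex (50 nM each) in PBS pH 7.4, 0.01% Tween-20 meets compound (up to 110 uM) for 30 min at RT before bead addition.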
HP1b chromo inh: HP1-beta chromodomain-methylated histone interaction inhibition; AlphaScreen HP1-beta / biotin-H3K9me3 peptide binding; Potency, µM (doses to about 114 µM), without a hit: top-dose activity change, negative = inhibition, usual class: inhibitors; hit rate 0.56% among 390,000; AID 540317; note: nearly all actives have a fitted effect of over 70% in size
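Compound inhibition of the preformed complex between 50 nM HP1-beta and 50 nM biotinylated H3K9me3 peptide was read by AlphaScreen. Buffer was PBS pH 7.4 with 0.01% Tween-20. Incubations ran 30 min at room temperature, with 10 ug/mL donor/acceptor beads.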
JMJD2A Tudor: inhibitors of human JMJD2A Tudor domain; Potency, µM (highest dose often 114 µM), without a hit: at the highest dose activity change, negative = inhibition, most hits filed as inhibitors; AlphaScreen JMJD2A-Tudor / H3K4me3 peptide binding; hit rate 4.4% among 390,000; O75164; note: % is set by controls: 0 for no effect and ±100 for the full control effect; nearly all actives have a fitted effect of over 50% in size
Target sequence (O75164 whole entry, looked up, the tested form may be a part): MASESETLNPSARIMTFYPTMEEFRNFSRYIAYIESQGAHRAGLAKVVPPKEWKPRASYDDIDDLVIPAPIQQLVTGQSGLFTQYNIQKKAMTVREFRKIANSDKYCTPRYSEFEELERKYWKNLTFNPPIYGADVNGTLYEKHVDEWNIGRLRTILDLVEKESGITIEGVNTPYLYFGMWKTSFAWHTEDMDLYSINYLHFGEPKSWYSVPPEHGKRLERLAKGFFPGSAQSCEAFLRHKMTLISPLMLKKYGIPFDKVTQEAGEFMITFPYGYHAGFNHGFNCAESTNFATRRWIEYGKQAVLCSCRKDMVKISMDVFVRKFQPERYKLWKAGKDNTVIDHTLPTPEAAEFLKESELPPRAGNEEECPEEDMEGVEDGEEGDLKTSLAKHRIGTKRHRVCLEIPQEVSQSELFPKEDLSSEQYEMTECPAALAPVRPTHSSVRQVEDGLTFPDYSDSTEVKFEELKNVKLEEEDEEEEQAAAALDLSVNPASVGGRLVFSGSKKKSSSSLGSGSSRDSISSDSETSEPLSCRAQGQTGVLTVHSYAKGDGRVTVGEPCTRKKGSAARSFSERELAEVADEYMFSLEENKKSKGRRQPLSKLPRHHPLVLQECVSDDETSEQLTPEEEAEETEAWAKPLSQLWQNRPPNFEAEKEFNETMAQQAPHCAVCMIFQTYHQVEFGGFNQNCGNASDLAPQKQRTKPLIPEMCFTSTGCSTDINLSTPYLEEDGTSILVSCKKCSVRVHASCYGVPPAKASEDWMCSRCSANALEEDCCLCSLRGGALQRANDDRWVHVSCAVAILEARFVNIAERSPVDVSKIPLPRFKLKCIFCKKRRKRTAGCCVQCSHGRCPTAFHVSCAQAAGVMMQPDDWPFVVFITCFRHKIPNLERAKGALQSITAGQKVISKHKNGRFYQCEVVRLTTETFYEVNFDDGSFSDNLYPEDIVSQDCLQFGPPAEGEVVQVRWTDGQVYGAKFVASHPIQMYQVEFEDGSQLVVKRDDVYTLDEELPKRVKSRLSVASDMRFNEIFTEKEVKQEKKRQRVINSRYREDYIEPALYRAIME
G9a block: blocks human histone lysine methyltransferase G9a | Potency, µM (titrated, usually from 102 µM), without a hit: at the highest dose activity, negative = inhibition, hits mostly inhibitors | G9a H3K9 monomethylation, AlphaScreen, 2 h | Q96KQ7 | AID 504332 | hit rate 8.8% among 350,000; note: % is set by controls: 0 for no effect and ±100 for the full control effect; nearly all actives have a fitted effect of over 75% in size
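Methyltransferase reactions run at room temperature for 2 h (20 nM enzyme, 500 nM biotin-H3K9 peptide, 20 uM SAM) after a 15 min compound preincubation; product detected by AlphaScreen beads and anti-H3K9me1 antibody.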
L3MBTL1 block: inhibitors of human L3MBTL1; Q9Y468; AlphaScreen L3MBTL1–H3K9me1 peptide binding; Potency, µM (highest dose often 57.1 µM), without a hit: at the highest dose activity, negative = inhibition, hits mostly inhibitors; hit rate 0.66% among 230,000; note: % is set by controls: 0 for no effect and ±100 for the full control effect; nearly all actives have a fitted effect of over 60% in size
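L3MBTL1 50 nM + b-AHA-H3(1-15)K9me1 75 nM, 30 min RT; compound added, 30 min RT; streptavidin donor/Ni-chelate acceptor beads 10 ug/mL each final, 30 min RT dark; AlphaScreen read.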
Sfp inh: blocks B. subtilis Sfp PPTase activity. Q9F4F7. hit rate 3.5% among 310,000. Potency, µM, for the others: largest response in the series, negative = inhibition, hits mostly inhibitors. Biochemical Sfp PPTase activity, qHTS;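 note: the enzyme is Sfp with the accession as filed and its product quenches rhodamine fluorescence; 0% = enzyme reaction without inhibitor and -100% = no enzyme wells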
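After 15 min at room temperature with compound, 15 nM Sfp received 5 uM rhodamine-CoA plus 12.5 uM BHQ-2-ybbR (50 mM Hepes pH 7.6, 10 mM MgCl2). Rate came from the fluorescence difference over 30 min, ex 525/em 598 nm.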
The depositor's hits bear a star; ! = a repeat was not active; [ ] = remark or other dose. Compounds with a hit are over-represented: about 12% of the library has one in this group of screens. Calls come from the whole dose curve; as a rule, active = well fitted curve in the direction sought with a large enough effect; inconclusive = small, poorly fitted or top-dose-only effect, or another doubt; inactive = no such curve, though single readings can be large; an effect the other way counts as inactive or inconclusive. Potency is the fitted concentration of half-maximal effect.

How did O=C1NC(=O)N(Cc2ccccc2)C(=O)/C1=C/c1cnc(-c2ccccc2)nc1 do in these assays?
BAZ2B block: -34%; HP1b chromo inh: -6%; JMJD2A Tudor: 79µM*; G9a block: 10µM*; Sfp inh: 56µM*

What do the screens show for `O=C(C1CCCN(S(=O)(=O)c2cccc3nsnc23)C1)N1CCN(c2cccc(Cl)c2)CC1` (stereo not drawn)?
HP1b chromo inh: 5%; JMJD2A Tudor: inconclusive; G9a block: inconclusive

Results for Clc1c(Cl)c(Cl)c(Cl)c(Cl)c1Cl ?
Sfp inh: 10%

What do the screens show for `O=C(CCl)c1ccc(Oc2ccc(C(=O)CCl)cc2)cc1`?
G9a block: inconclusive; Sfp inh: 50µM*

What do the screens show for `CN1CCC[C@H]1c1cccnc1`?
BAZ2B block: -5%; HP1b chromo inh: 24%; JMJD2A Tudor: inconclusive; G9a block: 14µM*!; L3MBTL1 block: 11%; Sfp inh: 15%

What do the screens show for `CCOC(=O)c1c(C)[nH]c(C)c1S(=O)(=O)NCC(=O)N1CCN(c2cc(Cl)ccc2C)CC1`?
BAZ2B block: inconclusive; HP1b chromo inh: 5%; JMJD2A Tudor: inconclusive; G9a block: inconclusive

What do the screens show for `CCSc1nc2n(n1)C(c1ccc(Cl)cc1Cl)C(C(=O)Nc1ccccc1C)=C(C)N2` (stereo not drawn)?
BAZ2B block: -1%; HP1b chromo inh: 44%; JMJD2A Tudor: -17%; G9a block: -26%[59 µM]

What do the screens show for `COc1cc(CC2(CCc3ccncc3)C(=O)NC(=O)NC2=O)cc(OC)c1OC`?
BAZ2B block: -12%; HP1b chromo inh: -18%; JMJD2A Tudor: -15%; G9a block: 6%; L3MBTL1 block: -1%; Sfp inh: 8%

What do the screens show for `O=[N+]([O-])O[C@H]1CO[C@H]2[C@H]1OC[C@@H]2O[N+](=O)[O-]`?
G9a block: 21%[21.5 µM]; Sfp inh: 26%

What do the screens show for `Cc1sc(-n2c(C)cc(C=C3C(=O)NC(=O)NC3=O)c2C)c(C#N)c1C`?
BAZ2B block: -25%; HP1b chromo inh: 19%; JMJD2A Tudor: -35%; G9a block: -24%[59 µM]; L3MBTL1 block: -15%; Sfp inh: 50µM*

Results for c1cncc(C2CCCCN2)c1 (stereo not drawn) ?
BAZ2B block: -1%; HP1b chromo inh: 25%; JMJD2A Tudor: -9%; G9a block: -1%; L3MBTL1 block: -1%; Sfp inh: 33%

What do the screens show for `COC(=O)C[C@@](O)(CCC(C)(C)O)C(=O)O[C@@H]1C(OC)=C[C@]23CCCN2CCc2cc4c(cc2[C@@H]13)OCO4`?
Sfp inh: 7%

How did Cc1ccc2nc3c(cc2c1)CC1(C(=O)N(C)C(=O)N(C)C1=O)C1CCCCN31 (stereo not drawn) do in these assays?
BAZ2B block: -35%; HP1b chromo inh: 58%; JMJD2A Tudor: -1%[57.1 µM]; G9a block: -50%[12.7 µM]; Sfp inh: inconclusive

What do the screens show for `CCN(CC)C(=O)c1ccc2c(c1)C1C=CCC1C(C(=O)O)N2` (stereo not drawn)?
BAZ2B block: 25µM*; HP1b chromo inh: 28µM*; JMJD2A Tudor: 11µM*; G9a block: 1.6µM*; Sfp inh: 11µM*

What do the screens show for `O=C(C(=C1N(Cc2ccc(Cl)nc2)CCN1Cc1ccc(Cl)nc1)[N+](=O)[O-])C(Cl)Cl`?
BAZ2B block: -11%; HP1b chromo inh: 55%; JMJD2A Tudor: 0%; G9a block: inconclusive; Sfp inh: 7%

What do the screens show for `CNCC(O)c1cccc(OC(=O)c2ccccc2C)c1` (stereo not drawn)?
BAZ2B block: -1%; HP1b chromo inh: 54%; JMJD2A Tudor: 26%[11.4 µM]; G9a block: 56µM*; L3MBTL1 block: -2%; Sfp inh: 7%

What do the screens show for `Cc1ccccc1-n1c(O)c(/C=N/NC(=O)c2ccccc2O)c(=O)[nH]c1=S`?
BAZ2B block: 45µM*; HP1b chromo inh: -8%; JMJD2A Tudor: -28%[11.4 µM]; G9a block: 32%[59 µM]; L3MBTL1 block: inconclusive; Sfp inh: 6%

Results for CCCOc1ccc(N2CC(C(=O)Nc3ccccc3F)CC2=O)cc1 (stereo not drawn) ?
BAZ2B block: 2%; HP1b chromo inh: 27%; JMJD2A Tudor: -8%; G9a block: inconclusive; L3MBTL1 block: 0%; Sfp inh: -13%

What do the screens show for `CCOC(=O)C1CCN(/C=C2/C(=O)NC(=O)N(Cc3ccco3)C2=O)CC1`?
BAZ2B block: inconclusive; HP1b chromo inh: -13%; JMJD2A Tudor: inconclusive; G9a block: inconclusive; L3MBTL1 block: 14µM*; Sfp inh: inconclusive

What do the screens show for `O=C1NC(=O)N(CCC2=CCCCC2)C(=O)/C1=C/c1cccs1`?
BAZ2B block: inconclusive; HP1b chromo inh: 6%; JMJD2A Tudor: inconclusive; G9a block: 14µM*; L3MBTL1 block: -27%; Sfp inh: -15%

Results for COc1ccc(OCC(=O)N2CCN(Cc3c[nH]c4ccccc34)CC2)cc1 ?
HP1b chromo inh: inconclusive; JMJD2A Tudor: 3.5µM*; G9a block: 3.5µM*; L3MBTL1 block: -3%; Sfp inh: -15%

How did CC1=NN=C(c2ccc(N)cc2)c2cc3c(cc2C1)OCO3 do in these assays?
BAZ2B block: inconclusive; HP1b chromo inh: 23%; JMJD2A Tudor: inconclusive; G9a block: 7.5µM*!; L3MBTL1 block: -4%; Sfp inh: -13%

Results for CC1=CC(=C2C(=O)NC(=S)NC2=O)C=C(C(F)(F)F)N1Cc1ccccc1 ?
BAZ2B block: 3%; HP1b chromo inh: 59%; JMJD2A Tudor: -6%; G9a block: 79µM*; Sfp inh: 8%

Results for Cc1ccccc1[N+](=O)[O-] ?
BAZ2B block: -1%; HP1b chromo inh: 100%; JMJD2A Tudor: -10%; G9a block: 13%[0.501 µM]; L3MBTL1 block: 8%

Results for COc1cc2c(cc1O)C[C@H]1c3c(cc(OC)c(O)c3-2)CCN1C ?
Sfp inh: -32%

What do the screens show for `COc1ccc2[nH]c3c(c2c1)CCN=C3C`?
BAZ2B block: 45µM*; HP1b chromo inh: -29%; JMJD2A Tudor: 35µM*; G9a block: 8.9µM*; L3MBTL1 block: -11%; Sfp inh: -10%
